Assay results taken from PubChem BioAssay (NCI).
Several values for one entry are separate records, joined by “and”; a condition that tells them apart may be missing. Equal entries are not always repeated. Compounds without any hit were thinned out: in the full panel of roughly 83,000, 20% have a hit.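 For each line, cells grew in 96-well plates with the test compound present at a single concentration for 48 hours.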 Activity calls are given as the source filed them. The calls were made as follows: active = growth percent below 10; inactive = the rest.

Each molecule was assayed on MCF7 breast (assay: NCI-60 one-dose screen, 48 h (100 = growth as untreated, 0 = no growth, -100 = all killed)). Conditions: 10 µM unless noted.

SMILES	growth
COc1ccc2cc(CN3CCC(C4CCNCC4)CC3)ccc2c1	-76.9% [100 µM] (active) and -23.4% [100 µM] (active)
O=C1c2ccccc2-c2c1c1ccccc1c(=O)n2CCO	6.81% [100 µM] (active) and -32.3% [100 µM] (active)
Cc1ccc2c(sc(-c3ccc4c(c3)sc(-c3ccc5c(c3)sc(-c3ccc(N(C)C)cc3)[n+]5C)[n+]4C)[n+]2C)c1S(=O)(=O)O (tested in a mixture with another compound)	35.5% [100 µM] (inactive) and -81.2% [100 µM] (active)
COc1cc2c(cc1C1COc3cc4occc4cc3C1=O)OCO2 (centres undefined)	65.2% [100 µM] (inactive) and 62.9% [100 µM] (inactive)
COc1ccc(/C=C2/NC(=S)N=C2Cl)cc1	82% [100 µM] (inactive) and 75% [100 µM] (inactive)
CCCCCCSC[C@H](OC(C)=O)[C@@H](OC(C)=O)[C@@H](OC(C)=O)[C@@H](COC(C)=O)OC(C)=O	28.8% [100 µM] (inactive) and 79.7% [100 µM] (inactive)
COc1cc2c(cc1-c1coc3cc(O)ccc3c1=O)OCO2	67.5% [100 µM] (inactive) and 58.5% [100 µM] (inactive)
NC(=O)CC1OC(=O)Cc2cc3c(c(O)c21)C(=O)c1c(O)cccc1C3=O (centres undefined)	30.4% [100 µM] (inactive)
Clc1ccc(C2C3COc4ccccc4C3=NN2c2ccccc2)cc1 (centres undefined)	12.9% [100 µM] (inactive) and -27.8% [100 µM] (active)
